Rows were chosen to be rich in hits. Some 7.4% of all compounds tested hit in one or more screens of this group.
NPC1 prom act = activators of NPC1 promoter. Huh7 NPC1 promoter luciferase reporter, 24 h. Potency, µM (top dose mostly 9.22 µM), most hits filed as activators. 320,000 tested, 2.4% active; further: nearly all actives have a fitted effect of over 60% in size
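Quantitative HTS used a cell-based reporter: Huh7 cells stably bearing the NPC1 promoter upstream of luciferase were treated with compounds for 24 h, and promoter activation was read as luminescence.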
ELG1 genotoxic = inducers of genotoxicity in HEK293T ELG1-luciferase cells; HEK293T ELG1-luciferase reporter, luminescence, 16 h; Potency, µM (top dose mostly 46 µM), most hits filed as activators; 330,000 tested, 1.3% active; AID 504466; further: nearly all actives have a fitted effect of over 60% in size
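Genotoxicity was scored as increased ELG1-luciferase reporter signal, measured by ONE-Glo luminescence (30 min, room temperature). Compound or vehicle exposure of the HEK293T reporter cells lasted 16 hr at 37°C.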
Rab9 promoter act = Rab9 promoter activation. AID 485297. Potency, µM (titrated, usually from 9.22 µM), most hits filed as activators. 320,000 tested, 2.8% active. Huh7 Rab9 promoter-luciferase reporter, luminescence, 24 h; further: nearly all actives have a fitted effect of over 60% in size
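Huh7 cells stably carrying a Rab9 promoter-luciferase reporter, 1500 cells per well in OP-MEM I with 10% FBS, treated with compound 24 hours at 37C. Luciferase activity read by luminescence after 10 minutes with Amplite reagent.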
Luc counter = Kinase-Glo luciferase inhibition (counter-screen) | Q27757 | Kinase-Glo luciferase, ATP luminescence, 8 min | Potency, µM (titrated, usually from 38.3 µM), usual class: inhibitors | 200,000 tested, 0.28% active; further: nearly all actives have a fitted effect of over 60% in size
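Light output from Kinase-Glo luciferase with luciferin and 10 uM ATP in 50 mM imidazole pH 7.2, KCl, MgCl2, Tween 20, BSA; compound pin-delivered, 8-min ambient incubation, then luminescence read.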
FLuc counter = inhibits or activates purified firefly luciferase, miR-21 counter-screen | P08659 | purified FLuc, Km substrates, luminescence inhibition | Potency, µM (highest dose often 57.5 µM), hits mostly inhibitors | 360,000 tested, 6.9% active | AID 588342; further: nearly all actives have a fitted effect of over 55% in size
Target sequence (P08659 whole entry, looked up): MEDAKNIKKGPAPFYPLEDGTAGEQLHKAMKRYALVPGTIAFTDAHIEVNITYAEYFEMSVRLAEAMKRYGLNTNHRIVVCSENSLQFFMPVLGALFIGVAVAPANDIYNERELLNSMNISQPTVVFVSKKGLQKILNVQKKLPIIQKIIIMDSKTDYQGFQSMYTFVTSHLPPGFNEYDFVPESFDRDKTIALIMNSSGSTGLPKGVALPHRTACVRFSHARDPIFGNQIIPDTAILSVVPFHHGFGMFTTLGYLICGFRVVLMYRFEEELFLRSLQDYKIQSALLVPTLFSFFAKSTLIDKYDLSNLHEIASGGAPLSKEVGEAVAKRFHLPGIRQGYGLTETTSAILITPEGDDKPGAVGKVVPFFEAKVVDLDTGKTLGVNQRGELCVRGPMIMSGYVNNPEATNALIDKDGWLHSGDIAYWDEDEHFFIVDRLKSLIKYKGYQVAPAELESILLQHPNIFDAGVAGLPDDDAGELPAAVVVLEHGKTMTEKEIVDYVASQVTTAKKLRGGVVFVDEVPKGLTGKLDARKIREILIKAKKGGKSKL
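Purified P. pyralis luciferase (10nM final) with 10uM D-luciferin and 10uM ATP (Km levels) in 50mM Tris acetate pH 7.5, 10mM Mg acetate, 0.01% Tween-20, 0.05% BSA; qHTS 6-point titration, ~60 µM downward; luminescence read.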
SMN2 splice up = increases expression of the SMN2 splice variant; HEK293 SMN2-luciferase splicing reporter, luminescence, 30-36 h; Potency, µM (top dose mostly 46.1 µM), actives largely listed as activators; 210,000 tested, 2.8% active; AID 1458; further: nearly all actives have a fitted effect of over 55% in size
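HEK293 cells carry an SMN2 minigene-luciferase reporter in which exon 7 inclusion puts luciferase in frame. Cells were seeded at 2000 cells/well, attached for 10-12 hours, then exposed to compounds for 30-36 hours at 37C before ONE-Glo luminescence.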
Numbers stand for hits; . = inactive; ? = inconclusive; / = no result shown; [ ] = another dose, or the depositor's remark. The call rests on the fitted dose curve; in most records, active means well fitted curve in the direction sought with a large enough effect; inconclusive means small, poorly fitted or top-dose-only effect, or another doubt; inactive means no such curve, though single readings can be large; an effect the other way counts as inactive or inconclusive.

SMILES	NPC1 prom act	ELG1 genotoxic	Rab9 promoter act	Luc counter	FLuc counter	SMN2 splice up
Cc1ccc(C(=O)N/C(=C\c2ccccc2)C(=O)OCc2ccccc2)cc1	?	?	?	.	15.1µM	20µM
O=C(O)CCn1cnc2c(=S)nc[nH]c21	/	/	/	.[7.66 µM]	/	.[9.22 µM]
CN(C)c1ccc(NC2=C(Cl)C(=O)c3ccccc3C2=O)cc1	.	?	.	.	7.6µM	.
CC/C(=N\NC(=O)c1c(C)nc2ccccn12)c1ccccc1	.	.	.	/	.	/
O=C(Nc1ccc(CN2CCCCC2)cc1)c1sc2ccccc2c1Cl	.	.	.	/	13µM	/
Cc1ccc2c(COC(=O)c3n[nH]c4ccccc34)cc(=O)oc2c1	?	4.6µM	.	.	5.4µM	/
CCn1c(/C=C/c2cc[n+](C)cc2)nc2ccccc21	.	.	.	/	.	/
Cc1cccc(C(=O)Nc2nnc(SCC(=O)Nc3ccc4c(c3)oc3ccccc34)s2)c1	.	.	.	.	?	.
CC(C)c1cnc2c(c1SCC(=O)NCc1ccccc1)c(=O)n(C)c(=O)n2C	/	/	/	/	.	/
CCOC(=O)c1ccc(NC(=O)CC2Nc3cc(C)c(C)cc3NC2=O)cc1 (stereo not given)	/	/	/	/	.	.
Cc1ccccc1CSc1ccc(-c2ccc3c(c2)OCO3)nn1	.	?	?	.	7.6µM	/
COc1ccc(/C=C2\SC(=S)N(CC(=O)OCC(=O)Nc3ccc(C)cc3Cl)C2=O)cc1	.	.	.	/	12µM	/
Cc1cccc(N/C=C/C(=O)c2ccc(Cl)cc2)c1	0.56µM	?	0.35µM	/	0.67µM	/
COc1ccc(NC(=O)N2CCCC3(CCN(C(=O)c4cccc(F)c4)CC3)C2)cc1	/	/	/	.	/	.
Cc1nn(C(C)(C)C)c(OC(=O)C(C)(C)C)c1Sc1ccccc1	/	/	/	/	.	.
O=C(Nc1ccn(Cc2ccccc2)n1)c1ccc2c(c1)OCO2	?	.	2.8µM	.	5.4µM	?
COc1cc(C(=O)OCc2cc(=O)n3ccsc3n2)cc(OC)c1OC	/	/	/	/	.	/
COc1ccc(OCc2cc(C(=O)N3CCCCCCC3)no2)c(Cl)c1	.	?	.	/	?	/
COc1ccc(/C=C/C(=O)c2ccccc2)c(OC)c1	3.2µM	?	1.8µM	.	2.4µM	?
CCN(CC)c1ccc(NC(=O)C(Cc2ccccc2)NS(=O)(=O)c2ccc(Br)s2)c(C)c1 (stereo not given)	/	/	/	/	?	.
Cc1ccccc1/C=C1\OC(=O)c2ccccc21	.	.	.	.	?	.

Screening data: PubChem BioAssay, National Center for Advancing Translational Sciences (NCATS)
